High-throughput results as filed in PubChem BioAssay.
Hits are enriched below; roughly 2.1% of the tested compounds scored in any of these assays.
HIF-2a block: HIF-2a reporter inhibitors, primary screen, luminescence, 786-0 RCC cells. 786-0 RCC cells HIF-2a reporter, luciferase luminescence, overnight. inhibition, % at 18.8 µM. 360,000 tested, 0.72% active;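 active means inhibition of the luminescence signal of 40% or more relative to plate controls, in a single-dose primary screen at 18.75 µM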
EWS-Fli inh: EWS/Fli-driven NR0B1 reporter inhibitors, primary screen, A673 cells, NR0B1 luciferase, luminescence, MLPCN library | viability-normalised | inhibition, % at 12.6 µM | 350,000 tested, 0.67% active | AID 651661, 2012;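 active means mean inhibition of at least 50% after viability correction, with every replicate also passing that limit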;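 further: firefly luciferase signal divided by Alamar Blue viability fluorescence both relative to DMSO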
CF NFkB block: inhibitors of PAF-induced NF-kB signaling, primary screen, cell-based, GFP fluorescence, uHTS | KKLEB NF-kB-GFP reporter, GFP fluorescence overnight | inhibition, % at 5 µM | 360,000 tested, 0.86% active | AID 588850, 2011;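 active means at least 50% inhibition at 5 µM, scaled per plate between neutral and stimulator controls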;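 further: PAF is a Pseudomonas aeruginosa culture filtrate used as stimulus; plate controls were PAF-stimulated DMSO wells for no effect and unstimulated DMSO wells for full effect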
KKLEB cytotox: cytotoxicity in KKLEB CF airway cells, primary screen, cytotoxicity control for CF NF-kB inhibitor project, cell-based, uHTS, fluorescence assay plates. KKLEB CF airway cells viability, ATPlite luminescence, overnight; active compounds read low; cells stimulated with P. aeruginosa culture filtrate. activity change (cytotoxicity), % at 5 µM. 360,000 tested, 0.36% active. AID 602141, 2011;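 active means corrected activity change at or below -50% at 5 µM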
PAX8 inh HTS: inhibitors of PAX8-driven TPO luciferase reporter, primary screen, RMG-I cells, single concentration. SteadyGlo, 24 h. inhibition, % at 12.6 µM. 360,000 tested, 1.2% active;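 active means mean replicate inhibition at least 60% with every replicate also reaching 60%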;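 further: luciferase light reporting Pax8 driven TPO promoter activity; plate controls were median of neutral control wells for no effect and mitoxantrone controls for full effect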
CF NFkB inh conf: inhibitors of PAF-induced NF-kB signaling, retest, confirmation, cell-based, GFP fluorescence, single concentration | 1,300 tested, 64% active | inhibition, % at 5 µM | AID 602472, 2012 | KKLEB CF airway cells, overnight | shares compounds with CF NFkB block; in the data active means inhibition above about 40%;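 further: stimulus PAF is a Pseudomonas aeruginosa filtrate and not platelet activating factor; plate controls were DMSO wells with stimulus for no effect and unstimulated DMSO wells for full effect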
Mdm2 MdmX conf: retested Mdm2-MdmX interaction blockers, confirmation, cell-based, luminescence, single concentration, set 2. shares compounds with HIF-2a block. SaOS-2 split-luciferase Mdm2/MdmX complementation. 740 tested, 99% active. AID 504601, 2011. inhibition, % at 8 µM;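 active means mean inhibition of the luminescence signal across two replicates at or above 26 percent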
HIF-2a conf: HIF-2a reporter inhibitor retest, confirmation, luminescence, 786-0 RCC cells; shares compounds with HIF-2a block; HIF-2a luciferase reporter luminescence, overnight; inhibition, % at 18.8 µM; 1,800 tested, 56% active;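 active means mean inhibition across four replicates of at least 40 percent at the single tested concentration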
HIF-1a counter: HIF-1a luciferase reporter signal reduction – MiaPaCa-2 cells, single concentration, counter-screen for HIF-2a inhibitor project, confirmation; MiaPaCa-2 HIF-1a luciferase reporter, desferoxamine, overnight; 1,800 tested, 72% active; inhibition, % at 18.8 µM; shares compounds with HIF-2a block; AID 651589, 2012;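 active means mean inhibition of the reporter signal across four replicates at the single tested dose of 50% or more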
* = called active by the depositor; x = no result given.

SMILES | HIF-2a block | EWS-Fli inh | CF NFkB block | KKLEB cytotox | PAX8 inh HTS | CF NFkB inh conf | HIF-2a conf | HIF-1a counter | others
CCCNC(=O)N1[C@H](CO)[C@H](c2ccccc2)[C@@H]1CNC(=O)c1ccccc1 | x | 0 | x | x | -4 | x | x | x
CCNC(=O)C[C@H]1CC[C@H]2[C@H](COc3ccc(NC(=O)Nc4ccc(C)cc4)cc3C(=O)N2C)O1 | x | -6 | x | x | -10 | x | x | x
COc1cccc(-c2ccc3ncnc(NCc4ccc5c(c4)OCO5)c3c2)c1 | -35 | -2 | 80* | -6 | -11 | 81* | x | x | Mdm2 MdmX conf=85*
Cc1nnc(SCC(=O)N2CCC(c3noc4ccc(F)cc34)CC2)s1 | 2 | -7 | 64* | -14 | x | 90* | x | x
Cc1cc2c(C)cc(=O)[nH]c2cc1NC(=O)CCl | 28 | -4 | -17 | -9 | -16 | x | x | x
CCCCCOC(=O)c1[nH]c2c(c1C)C(=O)CC(c1ccco1)C2 (stereo not given) | -5 | x | 52* | -47 | x | 85* | x | x
Cc1ccc2nc(SCC(=O)c3cc(C)n(C)c3C)[nH]c2c1 | -64 | x | -8 | 6 | x | x | x | x
COc1ccccc1N1CCN(C2CCN(C(=O)c3ccc(F)cc3)CC2)CC1 | 13 | 4 | -6 | 4 | 10 | x | x | x
COc1ccc(-n2c(C)c(C(C)=O)c3cc(O)ccc32)cc1 | 13 | x | 69* | -6 | x | 86* | x | x | Mdm2 MdmX conf=87*
C[C@H]1CN([C@@H](C)CO)C(=O)CCCn2nncc2CO[C@@H]1CN(C)C(=O)Nc1cccc(Oc2ccccn2)c1 | x | 0 | x | x | 4 | x | x | x
CC1=C(C(=O)OCc2ccc3c(c2)OCO3)C(c2cccc([N+](=O)[O-])c2)NC(=O)N1 (stereo not given) | 23 | 2 | 74* | -12 | -16 | 68* | x | x | Mdm2 MdmX conf=74*
COCC(=O)N(C)C[C@@H]1Oc2ncc(Br)cc2C(=O)N([C@H](C)CO)C[C@H]1C | x | -9 | x | x | -8 | x | x | x
C[C@H](CO)N1C[C@H](C)[C@H](CN(C)Cc2ccc(C(=O)O)cc2)OCCCC[C@H](C)Oc2ccc(NC(=O)c3ccccc3)cc2C1=O | x | -7 | x | x | -8 | x | x | x
COc1ccc(-c2cc(=O)oc3cc(OC(=O)C4CCCCC4)c(Cl)cc23)cc1 | 16 | 10 | 88* | -16 | -27 | 93* | x | x | Mdm2 MdmX conf=91*
CCCCOc1cc(NCc2ccccc2)c2ncn(C(C)C)c2c1 | 1 | 11 | 60* | -8 | 19 | 22 | x | x
CC1=CC(C)(C)Nc2ccc(OC(=O)CCN3C(=O)c4ccccc4C3=O)cc21 | 91* | -7 | 71* | 5 | 7 | -24 | 89* | 95*
OCC1CCCC(n2cnc3c(=S)nc[nH]c32)O1 (stereo not given) | 23 | 1 | -7 | 7 | 13 | x | x | x
CC(C)NC(=O)Nc1cccc2c1O[C@@H](CN(C)S(=O)(=O)c1ccc(F)cc1)[C@@H](C)CN([C@@H](C)CO)C2=O | x | 2 | x | x | 11 | x | x | x
CCOc1ccc(NC(=O)Nc2ccc3c(c2)N(C)C(=O)CS3)cc1 | -10 | 0 | 17 | 9 | -8 | x | x | x
C[C@H]1CN([C@@H](C)CO)C(=O)c2cc(NC(=O)Cn3cnnn3)ccc2O[C@H]1CN(C)Cc1ccccc1 | x | 2 | x | x | -8 | x | x | x
CC(=O)Nc1cccc(C(=O)/C=C/c2ccc(Br)cc2)c1 | 92* | 18 | 78* | -16 | 35 | -69 | 16 | 105* | Mdm2 MdmX conf=103*
Cn1c(Sc2ccc(Br)cc2)c(C=O)c2ccccc21 | 30 | x | 67* | -12 | x | 98* | x | x | Mdm2 MdmX conf=87*
COc1ccc(S(=O)(=O)N(C)C[C@H]2Oc3c(NC(=O)NC(C)C)cccc3C(=O)N([C@@H](C)CO)C[C@H]2C)cc1 | x | 3 | x | x | x | x | x | x
O=C(c1ccccc1)C(CCC(CN1CCOCC1)C(=O)c1ccccc1)CN1CCOCC1 (stereo not given) | 76* | x | 84* | -41 | x | -31 | x | x | Mdm2 MdmX conf=92*
COc1cccc(-c2nnc3n2N=C(C(C)(C)C)CS3)c1 | 27 | x | 94* | -24 | -13 | 98* | x | x | Mdm2 MdmX conf=103*
SMILES | HIF-2a block | EWS-Fli inh | CF NFkB block | KKLEB cytotox | PAX8 inh HTS | CF NFkB inh conf | HIF-2a conf | HIF-1a counter | others
COc1ccc([Si](C)(C)[C@H]2[C@H](CCO)O[C@@]3(C(=O)N(Cc4ccccc4)c4ccc(N5CCOC5=O)cc43)[C@@H]2C)cc1 | x | 14 | x | x | 51 | x | x | x
C=C1C(=O)O[C@H]2C[C@H]1[C@@H](OC(C)=O)C/C(C)=C/CC/C(C)=C\CC[C@]2(C)O | 94* | 56* | 77* | -16 | 111* | 65* | 96* | 105*
CC(C)N=C(NS(=O)(=O)c1ccccc1)C(Cl)(Cl)Cl | 84* | 48 | 60* | -19 | 96* | 45* | 57* | 35
CC(=O)OCCCNc1cc(Sc2ccc(Cl)cc2)c2nonc2c1[N+](=O)[O-] | 79* | -1 | 70* | -8 | 4 | 53* | -9 | 97*
COc1ccc(-c2csc3ncnc(NCCN4CCOCC4)c23)cc1 | 33 | x | 56* | -17 | x | 82* | x | x
CCOc1ccc(Nc2ncnc3ccc([N+](=O)[O-])cc23)cc1 | 15 | -4 | 75* | -14 | 10 | 87* | x | x | Mdm2 MdmX conf=87*
CO[C@H]1CN(C)C(=O)c2cc(NC(=O)c3ccccc3)ccc2OC[C@H](C)N(C)C[C@@H]1C | x | 7 | x | x | x | x | x | x
COc1ccc2cc3c(N)nn(C(=O)Cc4ccccc4OC)c3nc2c1 | 36* | 5 | 54* | -10 | -10 | 68* | 13 | 89*
Cc1cc(C)c(C(=O)/C=C/c2ccc(C(C)C)cc2)c(=O)[nH]1 | 59* | -3 | 59* | -22 | x | 53* | 53* | 102* | Mdm2 MdmX conf=103*
COC(=O)C1(C)CCc2c(ccc3ccccc23)C1=O (stereo not given) | -180 | 5 | -9 | -2 | 9 | x | x | x
N#C[C@H]1[C@@H](c2ccccc2)[C@H](CO)N1S(=O)(=O)c1ccc(F)cc1 | x | 5 | x | x | 1 | x | x | x
